Results filed as inconclusive are left out. Entries that show only a call come without a potency. Values without a mark were called inactive. Calls of active or inactive are those of the source. Calls come from the whole dose curve; as a rule, active = well fitted curve in the direction sought with a large enough effect in the repeat runs; inconclusive = weak or mixed curves; inactive = no such curve, though single readings can be large; an effect the other way counts as inactive or inconclusive.
Legend:
[1] = qHTS RealTime-Glo MT Cell Viability Assay in HEK293 cells - 16 hour (AID 1224872); note: nearly all actives have a fitted effect of over 50% in size; note: potency is the fitted concentration of half-maximal effect
Method in brief: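 Cells + reagent dispensed (600 cells/well, HEK293) → 5 h at 37 C/5% CO2 → 23 nL compound in DMSO pinned → 40 h at 37 C → luminescence read at 0, 8, 16, 24, 32, 40 h.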

[2] = qHTS RealTime-Glo MT Cell Viability Assay in HEK293 cells - 40 hour (AID 1224874); details: RealTime-Glo luminescence; max response: hits give low values; note: nearly all actives have a fitted effect of over 50% in size; note: potency is the fitted concentration of half-maximal effect
Method in brief: (§1)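 Viable HEK293 cells reduce a cell-permeant prosubstrate; the product diffuses out and is consumed by NanoLuc in the medium to give light. Compounds went in after a 5 h incubation and plates were read over the treatment course.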

[3] = A CellTox Green Cytotoxicity Assay to monitor cytotoxicity in HEK293 cells - 24 hour (AID 1224875); note: nearly all actives have a fitted effect of over 45% in size; note: potency is the fitted concentration of half-maximal effect
Method in brief: (§2)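 Fluorescence intensity, read at 0, 8, 16, 24, 32 and 40 h of compound treatment, reflected dye binding to DNA of dead HEK293 cells; compounds (23 nL, DMSO) were added 5 h after plating cells with reagent.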

[4] = A CellTox Green Cytotoxicity Assay to monitor cytotoxicity in HepG2 cells - 16 hour (AID 1224876); note: nearly all actives have a fitted effect of over 45% in size; note: potency is the fitted concentration of half-maximal effect
Method in brief: (§3)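 Using 1536-well format, dye-containing HepG2 suspension was seeded, allowed 5 h at 37 C/5% CO2, dosed by pintool with compounds, positive and negative controls, and imaged for fluorescence across 40 h.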

[5] = qHTS RealTime-Glo MT Cell Viability Assay in HepG2 cells - 32 hour (AID 1224877); note: nearly all actives have a fitted effect of over 55% in size
Method in brief: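 Real-time, nonlytic viability: 600 HepG2 cells/well mixed with NanoLuc enzyme plus prosubstrate; 5 h settle, compound (DMSO) added by pintool; luminescence monitored over 40 h at 37 C.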

[6] = A CellTox Green Cytotoxicity Assay to monitor cytotoxicity in HepG2 cells - 24 hour (AID 1224878); note: nearly all actives have a fitted effect of over 45% in size; note: potency is the fitted concentration of half-maximal effect
Method in brief: as §3

[7] = A CellTox Green Cytotoxicity Assay to monitor cytotoxicity in HepG2 cells - 40 hour (AID 1224879); note: nearly all actives have a fitted effect of over 40% in size; note: potency is the fitted concentration of half-maximal effect
Method in brief: as §3

[8] = qHTS RealTime-Glo MT Cell Viability Assay in HEK293 cells - 0 hour (AID 1224880); note: nearly all actives have a fitted effect of over 45% in size; note: potency is the fitted concentration of half-maximal effect
Method in brief: as §1

[9] = A CellTox Green Cytotoxicity Assay to monitor cytotoxicity in HEK293 cells - 32 hour (AID 1224881); note: nearly all actives have a fitted effect of over 40% in size; note: potency is the fitted concentration of half-maximal effect
Method in brief: as §2

[10] = qHTS RealTime-Glo MT Cell Viability Assay in HepG2 cells - 8 hour (AID 1224873); note: nearly all actives have a fitted effect of over 55% in size; note: potency is the fitted concentration of half-maximal effect
Method in brief: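 HepG2 cells mixed with RealTime-Glo MT reagents (NanoLuc plus cell-permeant prosubstrate) were seeded at 600 cells/well, incubated 5 h at 37 C/5% CO2, then pinned with compounds in DMSO; nonlytic luminescence tracked viability during 40 h treatment.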

SMILES	Potency [1]	max response [2] [%]	Potency [3]	Potency [4]	Potency [5]	Potency [6]	Potency [7]	Potency [8]	Potency [9]	Potency [2]	Potency [10]
CN(C)C/C=C(/c1ccc(Br)cc1)c1cccnc1	inactive	2.35	inactive	inactive	inactive	inactive	inactive	inactive	inactive	–	–
SC1CCCC1	inactive	8.94	inactive	inactive	inactive	inactive	inactive	inactive	inactive	–	–
CC(C)NCC(O)COc1ccc(CC(N)=O)cc1 (configuration not stated)	inactive	-1.4	inactive	inactive	inactive	inactive	inactive	inactive	inactive	–	–
CC(=O)O[C@@H]1C(=O)O[C@@H]2[C@H]1OC(=O)[C@@H]2OC(C)=O	inactive	-24.6	inactive	–	–	inactive	–	inactive	inactive	–	–
Cc1cc(O)ccc1N	49.2 µM (active)	–	34.9 µM (active)	inactive	inactive	inactive	–	12.4 µM (active)	34.9 µM (active)	43.9 µM (active)	–
Cn1sccc1=O	inactive	–	inactive	–	inactive	inactive	–	inactive	inactive	–	inactive
CN1CCN(C2=Nc3cc(Cl)ccc3Nc3ccccc32)CC1	inactive	–	inactive	inactive	–	23.9 µM (active)	23.9 µM (active)	–	inactive	–	inactive
CC(C)c1ccccc1C(C)C	inactive	-23.5	inactive	inactive	–	inactive	inactive	inactive	inactive	–	–
CCCCCCCCCC=O	inactive	7.4	inactive	inactive	inactive	inactive	inactive	inactive	inactive	–	–
CC(C)=CCCC(C)CC=O (configuration not stated)	inactive	-1.27	inactive	inactive	inactive	inactive	inactive	inactive	inactive	–	–
CC(CN)CCCN (configuration not stated)	inactive	1.48	inactive	inactive	inactive	inactive	inactive	inactive	inactive	–	–
COC(=O)C(C)=O	inactive	-0.909	inactive	–	inactive	inactive	inactive	inactive	inactive	–	–
COc1ccc(OC)c(OC)c1	inactive	15.8	inactive	inactive	inactive	inactive	inactive	–	inactive	–	–
CCCCCOC(=O)c1ccc(O)cc1	44.2 µM (active)	–	49.6 µM (active)	–	–	–	–	–	49.6 µM (active)	44.2 µM (active)	–
CN(C)CCCOc1nn(Cc2ccccc2)c2ccccc12	inactive	–	inactive	–	–	–	–	–	inactive	–	inactive
Cl/C(=C\n1cncn1)c1ccc(Cl)cc1Cl	inactive	-23.8	inactive	inactive	inactive	inactive	–	inactive	inactive	–	–
Nc1nc(N)c(-c2ccccc2)s1	inactive	5.71	inactive	inactive	inactive	inactive	inactive	–	inactive	–	–
Cn1c(NCCN(CCO)CCCc2ccc([N+](=O)[O-])cc2)cc(=O)n(C)c1=O	inactive	-12.1	inactive	–	inactive	inactive	inactive	–	inactive	–	–
CCN(CC)C(C)=O	inactive	1.69	inactive	inactive	inactive	inactive	inactive	inactive	inactive	–	–

SMILES	Potency [1]	max response [2] [%]	Potency [3]	Potency [4]	Potency [5]	Potency [6]	Potency [7]	Potency [8]	Potency [9]	Potency [2]	Potency [10]
c1ccc(CNCc2ccccc2)cc1	inactive	-7.12	inactive	inactive	inactive	inactive	inactive	inactive	inactive	–	–
CC(C)c1ccc2c(C(C)C)cc(C(C)C)c(S(=O)(=O)O)c2c1	inactive	-12.5	–	inactive	inactive	inactive	inactive	inactive	–	–	–
O=C(O)c1cccc(N(Cc2cccnc2)c2ccc(OC(F)F)c(OC(F)F)c2)c1	inactive	-2.06	inactive	inactive	–	inactive	inactive	19.5 µM (active)	inactive	–	–
O=C(O)c1cn(C2CC2)c2cc(Cl)c(F)cc2c1=O	–	–	–	inactive	inactive	inactive	inactive	–	–	–	–
Nc1nc(CC(=O)O)cs1	inactive	–	inactive	inactive	inactive	inactive	inactive	inactive	inactive	–	–
NC(N)=NN=C(/C=C/c1ccc([N+](=O)[O-])o1)/C=C/c1ccc([N+](=O)[O-])o1	–	–	10.7 µM (active)	3.79 µM (active)	–	2.13 µM (active)	1.69 µM (active)	–	8.49 µM (active)	0.848 µM (active)	4.25 µM (active)
CCOC(=O)CC(=O)c1cc(F)c(Cl)nc1Cl	–	–	–	inactive	inactive	inactive	inactive	–	–	–	inactive
CN(C(=O)CCCOc1ccc2[nH]c(=O)ccc2c1)C1CCCCC1	–	–	inactive	inactive	inactive	inactive	inactive	inactive	inactive	–	–
CCCC(C)C	–	–	inactive	inactive	inactive	inactive	inactive	inactive	inactive	–	inactive
C[C@H](CCC(=O)O)[C@H]1CC[C@H]2[C@@H]3[C@H](O)C[C@@H]4C[C@H](O)CC[C@]4(C)[C@H]3CC[C@]12C	–	–	inactive	inactive	inactive	inactive	–	inactive	inactive	–	inactive
CCOC(=O)C1=C(C)NC(C)=C(C(=O)OC)C1c1cccc([N+](=O)[O-])c1 (configuration not stated)	–	–	inactive	inactive	–	inactive	inactive	5.35 µM (active)	inactive	–	–
O=C=NC1CCC(CC2CCC(N=C=O)CC2)CC1 (configuration not stated)	inactive	–	–	–	inactive	inactive	inactive	inactive	54.9 µM (active)	–	–
CCCOc1ccc2nc(NC(=O)OC)[nH]c2c1	inactive	–	inactive	inactive	inactive	inactive	–	inactive	inactive	–	–
Cc1cccc(Oc2ccccc2)c1	–	–	inactive	inactive	inactive	–	47.8 µM (active)	–	inactive	47.8 µM (active)	–
CC(C)(C)C(=O)OCOP(=O)(COCCn1cnc2c(N)ncnc21)OCOC(=O)C(C)(C)C	–	–	inactive	inactive	inactive	inactive	inactive	inactive	inactive	0.848 µM (active)	inactive
CCC(C)N(C)C(=O)c1cc2ccccc2c(-c2ccccc2Cl)n1 (configuration not stated)	–	–	inactive	inactive	inactive	25.2 µM (active)	28.2 µM (active)	31.7 µM (active)	inactive	–	inactive
CCOC(=O)[C@H](CCc1ccccc1)N[C@H]1CCc2ccccc2N(CC(=O)O)C1=O	–	–	–	26.8 µM (active)	–	26.8 µM (active)	26.8 µM (active)	–	–	–	–
CC1(C)CCC(C)(C)c2cc(NC(=O)c3ccc(C(=O)O)cc3)ccc21	–	–	inactive	inactive	inactive	inactive	inactive	–	inactive	–	inactive
CCCCc1cc2ccccc2c(OCCN(C)C)n1	–	–	–	–	inactive	–	–	inactive	21.3 µM (active)	–	inactive

SMILES	Potency [1]	max response [2] [%]	Potency [3]	Potency [4]	Potency [5]	Potency [6]	Potency [7]	Potency [8]	Potency [9]	Potency [2]	Potency [10]
CC(C)(C)c1cc(CO)cc(C(C)(C)C)c1O	–	–	inactive	inactive	inactive	inactive	inactive	inactive	inactive	–	inactive
CC(=O)[C@@]1(O)CC[C@H]2[C@@H]3C[C@H](C)C4=CC(=O)CC[C@]4(C)[C@H]3CC[C@@]21C	–	–	inactive	–	inactive	inactive	inactive	6.74 µM (active)	inactive	19 µM (active)	inactive
CCCCC(CC)COCCCN (configuration not stated)	–	–	inactive	inactive	inactive	inactive	inactive	inactive	inactive	–	inactive
CN(c1nccc(=O)[nH]1)C1CCN(c2nc3ccccc3n2Cc2ccc(F)cc2)CC1	–	–	inactive	inactive	inactive	inactive	–	inactive	inactive	–	inactive
Nc1ccc(C(=O)Nc2ccccc2N)cc1	–	–	inactive	inactive	–	–	5.35 µM (active)	inactive	inactive	–	inactive
Cc1cc(C)c(S(=O)(=O)O)cc1N=Nc1cc(S(=O)(=O)O)c2ccccc2c1O	–	–	inactive	inactive	inactive	inactive	inactive	inactive	inactive	–	–
Oc1ccc(Sc2ccc(O)cc2)cc1	–	–	inactive	inactive	inactive	inactive	inactive	inactive	inactive	22.9 µM (active)	inactive
O=C1c2cccc(O)c2C(=O)c2c(O)cc(CO)cc21	–	29.8	inactive	–	inactive	inactive	–	inactive	–	–	inactive
CC[C@]12CCCN3CCc4c(n(c5ccccc45)C(=O)C1)[C@@H]32	–	–	inactive	–	inactive	inactive	6.74 µM (active)	inactive	inactive	4.25 µM (active)	inactive
O=C(Nc1ccccc1)OCC(CN1CCCCC1)OC(=O)Nc1ccccc1 (configuration not stated)	–	–	inactive	inactive	inactive	–	–	inactive	inactive	–	–
Cn1c(N)nc2nc[nH]c2c1=O	–	–	inactive	–	inactive	inactive	21.6 µM (active)	inactive	inactive	–	inactive
Cc1ccc2c(ccc3ccccc32)c1	inactive	–	inactive	inactive	inactive	inactive	inactive	inactive	inactive	–	–
CC(C)(Oc1ccc(Cl)cc1)C(=O)OCCCOC(=O)C(C)(C)Oc1ccc(Cl)cc1	–	-17.7	inactive	inactive	inactive	inactive	inactive	inactive	inactive	–	inactive
CCCCCCCC/C=C\CCCCCCCC(N)=O	–	–	–	inactive	inactive	24.5 µM (active)	34.7 µM (active)	–	–	–	inactive
CC(Cc1cccc(C(F)(F)F)c1)NCCOC(=O)c1ccccc1 (configuration not stated)	–	–	inactive	–	–	–	–	inactive	21.3 µM (active)	–	inactive
C=CC(=O)OCC(C)OCC(C)OCC(C)OC(=O)C=C (configuration not stated)	–	–	inactive	inactive	–	54.9 µM (active)	49 µM (active)	–	54.9 µM (active)	43.6 µM (active)	–
CCCCCC/C=C/C=O	–	35.7	inactive	inactive	inactive	–	–	–	inactive	–	inactive
Oc1ccc(O)c2c(O)cccc12	–	-0.428	inactive	inactive	inactive	inactive	–	inactive	inactive	–	inactive
CCCCCc1ccc(N)cc1	inactive	-15.3	–	–	inactive	49 µM (active)	49 µM (active)	–	–	–	–
